PubChem BioAssay (NCI)
The panel holds about 79,000 compounds, 15% with a hit somewhere; the sample as a whole holds those more often. Cut-off read from the data, not from the text of the source: active = growth inhibition above about 70%; inactive = the rest.

Assays:
[1] = NCI Yeast Anticancer Drug Screen. Data for the rad50 strain (AID 155);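 note: 0% = growth of vehicle-only cultures of the same strain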; details: S. cerevisiae rad50 strain growth inhibition; at 50.0 µM; active compounds read high
Summary of the method: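 Compounds were tested on a yeast strain with an engineered DNA damage repair alteration; the reported value is growth inhibition normalised to vehicle treatment.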

[2] = NCI Yeast Anticancer Drug Screen. Data for the mec2-1 strain (AID 157); details: S. cerevisiae mec2-1 strain, at 50.0 µM, active compounds read high
Summary of the method: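 Mutant yeast (mec2-1) grown with compound; growth inhibition relative to vehicle control reported.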

[3] = NCI Yeast Anticancer Drug Screen. Data for the sgs1 mgt1 strain (AID 161);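 note: 0% = growth of cultures given vehicle only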; details: S. cerevisiae sgs1 mgt1 strain, at 50.0 µM, active compounds read high
Summary of the method: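 Percent growth inhibition was derived by comparing compound-exposed mutant yeast with vehicle-exposed cultures. The strain carries alterations in DNA damage repair.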

[4] = NCI Yeast Anticancer Drug Screen. Data for the cln2 rad14 strain (AID 165);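 note: 0% = growth equal to vehicle treated cultures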; details: S. cerevisiae cln2 rad14 strain, at 50.0 µM, active compounds read high
Summary of the method: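 Readout is yeast growth inhibition versus vehicle-treated controls, using a strain with cln2 and rad14 alterations exposed to compound.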

[5] = NCI Yeast Anticancer Drug Screen. Data for the bub3 strain (AID 167); details: S. cerevisiae bub3 mutant strain, at 50.0 µM, active compounds read high
Summary of the method: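 Growth of a checkpoint-deficient yeast mutant is measured after compound exposure. Values represent inhibition relative to vehicle.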

[6] = NCI Yeast Anticancer Drug Screen. Data for the mlh1 rad18 strain (AID 175); details: S. cerevisiae mlh1 rad18 strain growth inhibition; at 50.0 µM; active compounds read high
Summary of the method: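 Genetically defined yeast (DNA repair-deficient) exposed to compounds; growth inhibition determined relative to vehicle.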

Measured: growth inhibition

CCCC1OCC(C)(CC)CO1 (stereo unspecified)
inactive: [1] 27.6% | [2] -2.55% | [3] -4.9% | [4] 12% | [5] -9.65% | [6] -9.05%

COC(=O)C1C2C=CC(CC2)C1C(=O)OC (stereo unspecified)
inactive: [1] 1.9% | [2] 5.65% | [3] -0.3% | [4] -22.1% | [5] -10.8% | [6] 7.95%

COc1ccc2[nH]c(-c3cccc(N(C)C)c3)cc(=O)c2c1
inactive: [1] -26.1% | [2] -8.1% | [3] -12.5% | [4] -3.95% | [5] -26% | [6] -70.6%

O=C(c1cc(O)c(O)c(O)c1)c1ccc(O)c(O)c1O
inactive: [1] 12.9% | [2] 5.95% | [3] 11.3% | [4] 5.2% | [5] 14.1% | [6] 32.8%

O=c1[nH]cc(NS(=O)(=O)O)c(=O)[nH]1
inactive: [1] -2.15% | [2] -5.4% | [3] 6.5% | [4] 1.45% | [5] 2.95% | [6] -0.55%

COC(=O)CC1OCC=C2CN3CCC45C6=CC(=O)C(=O)C([N+](=O)[O-])=C6NC4C1C2CC35 (stereo unspecified)
inactive: [1] 0.8% | [2] -22.4% | [3] -15.4% | [4] 8.3% | [5] -4.8% | [6] -17.8%

CNC(=S)SSSC(=S)NC
inactive: [1] 13.1% | [2] -1.9% | [3] 1.8% | [4] 2.55% | [5] -10.3% | [6] 5.55%

CCOC(OCC)C(=O)NC(C)c1ccc(O)c(OC)c1 (stereo unspecified)
inactive: [1] -20.8% | [2] 7.95% | [3] 0.2% | [4] -12.2% | [5] -7.4% | [6] 3.2%

CS/C(=C/c1ccc2ccccc2[n+]1C)N1CCN(C)CC1
inactive: [1] -3.3% | [2] -1.25% | [3] -8.15% | [4] -12.9% | [5] -3% | [6] -0.2%

CC(=O)C1C(=O)C(=O)N(CCN2C(=O)C(=O)C(C(C)=O)C2=O)C1=O (stereo unspecified)
inactive: [1] -12.4% | [2] -0.8% | [3] 0.95% | [4] -26.2% | [5] -5.9% | [6] 0.75%

CCOC(=O)C(=O)Nc1ccccc1
inactive: [1] 43.8% | [2] -1.4% | [3] 21% | [4] -21.1% | [5] -4.15% | [6] 18.8%

CC(C)C(N)(C(=O)O)c1ccccc1 (stereo unspecified)
inactive: [1] -19.7% | [2] -20.2% | [3] -51.5% | [4] -73.4% | [5] -14.9% | [6] -24.9%

CCN(CC)C(=O)C(C)=O
inactive: [1] 8.55% | [2] 1.6% | [3] -12.4% | [4] 12.9% | [5] 1.2% | [6] 12.9%

CCC(O)(c1ccc(OC)cc1)C(O)(CC)c1ccc(OC)cc1 (stereo unspecified)
inactive: [1] 9.2% | [2] 2.05% | [3] 16.4% | [4] 7.8% | [5] 5.85% | [6] 4.9%

CCOC(=O)NCC(C)(C)C
inactive: [1] -2.4% | [2] 10.9% | [3] 6.5% | [4] -0.65% | [5] -7.9% | [6] 35.4%

CN(C)c1nc2nc[nH]c2c(=S)n1C
inactive: [1] 7.45% | [2] 6% | [3] 4.1% | [4] 24.6% | [5] -9.6% | [6] 0.15%

CCCCCCCCCCCCCCCCC(NC(C)=O)(C(=O)OCC)C(=O)OCC
inactive: [1] 23.9% | [2] 1.65% | [3] 20.9% | [4] 30.2% | [5] -1.25% | [6] 23.6%

CCOC(=O)c1cnc2[nH]ccn2c1=O
inactive: [1] -26.9% | [2] -43.3% | [3] -4.45% | [4] 10.3% | [5] -6.55% | [6] -8.75%

COc1cc2c(cc1OC)C[N+]1(C)CCc3cc(OC)c(OC)cc3C1C2 (stereo unspecified)
inactive: [1] -16% | [2] -30.9% | [3] -9.9% | [4] 9.1% | [5] -8% | [6] -5.55%

COc1cc(OC)c(-c2oc3ccccc3c(=O)c2O)c(OC)c1
inactive: [1] -9.5% | [2] 12.7% | [3] 2.4% | [4] -13.2% | [5] 4.65% | [6] -5.45%

O=S(=O)(O)c1ccc[n+]([O-])c1
inactive: [1] 5.7% | [2] 15.4% | [3] -0.05% | [4] 39.5% | [5] 9.1% | [6] -8.2%
